The results in this text go back to the supplement of paper PMC6555819.

Common to all, as to assay: PBM binding z-score (relative to random genomic background probes); higher = stronger binding; sequences stand for … in GC…GCGATTGACAGCGTAGAATGAAGG
The subject of assay [1] is RARb homodimer (NR concentration 270 nM). Put shortly:
(§1)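 On custom Agilent 4×180K arrays, double-stranded probes with 34-nt variable regions carried direct-repeat seeds, single-nucleotide variants, half-site ablations or random human genomic background. Ligand-free nuclear receptor dimers were applied for 1 h, and binding was read with antibodies against each partner (one per run). Binding z-scores come from regression-normalized fluorescence, with the random background probes as reference.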

Assay [2] deals with RARg:RXRa (NR concentration 270 nM, RXRa partner concentration 90 nM). Put shortly: as §1
The subject of assay [3] is RARg homodimer (NR concentration 270 nM). The procedure, abridged: as §1
Assay [4] has as its system RXRa DBDmut IVT, anti-RXR (DBD mutation: RXRa K156A/R161A, NR concentration 90 nM). Put shortly:
as §1

The subject of assay [5] is RXRa homodimer (NR concentration 180 nM). Put shortly: as §1
For assay [6], the system named is THRa:RXRa (NR concentration 90 nM, RXRa partner concentration 90 nM). Put shortly: as §1
Assay [7] deals with THRa homodimer (NR concentration 90 nM). The procedure, abridged: as §1
The subject of assay [8] is VDR homodimer (NR concentration 270 nM). Put shortly:
as §1

Consider CGTCAAAGTTCAACTAAGGTGACGTAAAGCACGC, for which the PBM binding z-score in assay [1] amounted to 4.55; in assay [2], 5.96; in assay [3] it was 6.76; in assay [4], 4.56; in assay [5], 5.33; in assay [6] it was 5.17. Besides, the PBM binding z-score turned out to be 1.95 in assay [7] and 4.18 in assay [8].
With CGAACTTGGTCATTGACAGGACAGTGAATAGTAA, the PBM binding z-score was 0.601 in assay [1]; 1.04 in assay [2]; 0.884 in assay [3]; 0.43 in assay [4]; 0.621 in assay [5]; 0.513 in assay [6]. Besides, the figures for the PBM binding z-score in assay [7] and in assay [8] were -0.107 and 0.11, respectively.
As to TCTATTAGTTGATTAGGGCAACCCAAACAGCGGA, the PBM binding z-score in assay [1] worked out at 0.891; in assay [2], 0.877; in assay [3], 0.646; in assay [4], 1.04; in assay [5] it was 0.612; in assay [6], 0.77. The PBM binding z-score in assay [7] is 0.499; in assay [8] it was 0.49.
In the case of ACTCGGAGGACATAGGTCAGAGCTACGCCAGTGA, the PBM binding z-score was found to be 2.6 in assay [1]; 3.03 in assay [2]; 2.28 in assay [3]; 0.527 in assay [4]; 2.26 in assay [5]; 2 in assay [6]. Also, the PBM binding z-score in assay [7] was 0.0623; in assay [8], 0.202.
Turning to TCGAGTAGGTTACCAATGCGGCATTCAGCTTTCT, the PBM binding z-score in assay [1] was -0.23; in assay [2], 0.0889; in assay [3] it was 0.12; in assay [4], 0.365; in assay [5], 0.498; in assay [6], -0.131. Also, the PBM binding z-score in assay [7] was -0.859; in assay [8], -0.937.
Turning to TCTCGGAAGACACGAAGGTCAGAGCTTTCCAGAG, the PBM binding z-score in assay [1] is 3.02; in assay [2] it was 1.39; in assay [3], 1.67; in assay [4] it was 0.484; in assay [5] it was 1.61; in assay [6] it was 1.09. Besides, the PBM binding z-score was -0.118 in assay [7] and 0.195 in assay [8].
On to TAGGCTAGGTCATGCGGGCCAGTATAGTGTCGGC, for which the PBM binding z-score in assay [1] was determined as 3.1; in assay [2], 3.73; in assay [3], 4.44; in assay [4], 0.47; in assay [5] it was 3.14; in assay [6] it was 2.77. The PBM binding z-score in assay [7] is 0.748; in assay [8], 0.519.
